Assay results as given in PubChem BioAssay (Tox21).
Records with an inconclusive call do not appear. Active and inactive are the calls of the source. Unless noted, the call rests on the fitted dose curve; in most records, active means well fitted curve in the direction sought with a large enough effect in the repeat runs; inconclusive means weak or mixed curves; inactive means no such curve, though single readings can be large; an effect the other way counts as inactive or inconclusive.

Key:
[1] = qHTS assay to identify small molecule antagonists of the estrogen related receptor signaling pathway with the pleiotropic PPARgamma coactivator (PGC) cell viability counter screen (AID 1224822; further: potency means the concentration at half of the fitted maximal effect; on viability change, negative = cytotoxic: series mostly up to about 46 µM)
In short: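 Viability counter-screen read by fluorescence intensity after 30 min with CellTiter-Fluor at 37 C; PGC/ERR reporter cells were exposed to compounds for 17.5 h at 37 C following a 6 h preincubation.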

[2] = qHTS assay to identify small molecule antagonists of the estrogen related receptor (ERR) signaling pathway from Tox21 library - cell viability counter screen (AID 1224834); further: nearly all actives have a fitted effect of over 30% in size; further: potency means the concentration at half of the fitted maximal effect
In short: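 CellTiter-Fluor fluorescence, read after 30 min at 37 C, measures viability of ERR cells. Cells plated at 2,000/well and incubated 6 h before pin-tool compound addition, then exposed 17.5 hours at 37 C.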

[3] = target: Luciferin 4-monooxygenase (Photinus pyralis) (UniProt P08659); experiment: qHTS assay to identify small molecule inhibitors of firefly luciferase (AID 1224835); further: nearly all actives have a fitted effect of over 25% in size; further: potency means the concentration at half of the fitted maximal effect; on activity change, negative = inhibition: series mostly up to about 120 µM
In short: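 Quantitative HTS format; KM concentrations of both substrates. Purified P. pyralis FLuc activity quantified from luminescence images.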

[4] = qHTS assay to identify small molecule agonists of the constitutive androstane receptor (CAR) signaling pathway - cell viability counter screen (AID 1224836); further: nearly all actives have a fitted effect of over 45% in size; further: potency means the concentration at half of the fitted maximal effect; on viability change, negative = cytotoxic: series mostly up to about 92 µM
In short: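 Counter screen multiplexed with the CAR reporter readout: HepG2 cells co-transfected with hCAR and the CYP2B6-2.2kb construct receive a 15-concentration compound series and 0.75 uM PK11195 (final), then CellTiter-Fluor fluorescence is read after 23 h.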

[5] = qHTS assay to identify small molecule antagonists of the constitutive androstane receptor (CAR) signaling pathway - cell viability counter screen (AID 1224837); further: nearly all actives have a fitted effect of over 45% in size; further: potency means the concentration at half of the fitted maximal effect; on activity change, negative = cytotoxicity: series mostly up to about 92 µM
In short: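 Cytotoxicity counter-screen: CellTiter-Fluor fluorescence after 23 h compound exposure (15-point qHTS) in double-stable HepG2-CYP2B6-hCAR cells, with 50 nM CITCO added.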

[6] = qHTS assay to identify small molecule antagonists of the estrogen related receptor signaling pathway with the pleiotropic PPARgamma coactivator (PGC) from Tox21 10K library - cell viability counter screen (AID 1224840; active means well fitted cell-killing curve with a large enough effect in the repeat runs, not every such curve was filed as active; further: nearly all actives have a fitted effect of over 40% in size; further: potency means the concentration at half of the fitted maximal effect)
In short: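 Counter-screen for cytotoxicity: after 17.5 h compound exposure at 37 C, CellTiter-Fluor reagent added to PGC/ERR cells for 30 min and fluorescence read. Cells were seeded at 2,000 per well 6 h before dosing.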

[7] = target: Thyrotropin receptor (Homo sapiens) (UniProt P16473); experiment: qHTS assay to identify small molecule agonists of the thyroid stimulating hormone receptor (TSHR) signaling pathway (AID 1224843; calls by dose curve; further: nearly all actives have a fitted effect of over 45% in size; further: potency means the concentration at half of the fitted maximal effect)
In short: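 Compounds are titrated over 15 concentrations, in triplicate, onto TSHR-HEK293 cells seeded at 800/well. Plates sit 30 min at room temperature before cAMP-d2 and anti-cAMP cryptate are added; signal is read after a further hour.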

[8] = qHTS assay to identify small molecule agonists of the hypoxia (HIF-1) signaling pathway - cell viability counter screen (AID 1224844; calls by dose curve; further: nearly all actives have a fitted effect of over 50% in size; further: potency means the concentration at half of the fitted maximal effect)
In short: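 Cytotoxicity measured by CellTiter-Glo ATP luminescence in the wells also read for beta-lactamase signal. Cells were HRE-bla ME-180 (2,000/well, 0.5% dialyzed FBS), exposed to compounds for 17 h at 37C.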

[9] = qHTS assay to identify small molecule agonists of H2AX (AID 1224845; active means well fitted activation curve with a large enough effect in the signal ratio in the repeat runs, not every such curve was filed as active; the % refers to the signal ratio; further: potency means the concentration at half of the fitted maximal effect)
In short: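 Wild-type CHO-K1 cells plated overnight, then exposed 3 hr at 37C to compounds at 15 concentrations (0.76% DMSO). Lysed, then HTRF anti-pH2AX(S139)-cryptate/anti-H2AX-d2 detection after 24 hr at room temperature; emissions 665 and 620 nm.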

[10] = qHTS assay to identify small molecule agonists of H2AX - cell viability counter screen (AID 1224847; calls by dose curve; further: nearly all actives have a fitted effect of over 30% in size; further: potency means the concentration at half of the fitted maximal effect; on activity change, negative = cytotoxicity: top concentration of the series differs between compounds)
In short: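 We seed wild-type CHO-K1 cells overnight, treat them for 3 hr at 37C with compounds in 15-concentration series, and quantify remaining viability by CellTiter-Glo luminescence.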

[11] = target: Nuclear receptor subfamily 1 group I member 3 (Homo sapiens) (UniProt Q14994); experiment: qHTS assay to identify small molecule antagonists of the constitutive androstane receptor (CAR) signaling pathway (AID 1224838);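 further: HepG2 cells stably expressing hCAR with CYP2B6 luciferase reporter stimulated by CITCO; nearly all actives have a fitted effect of over 40% in size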; further: potency means the concentration at half of the fitted maximal effect
In short: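 Antagonism measured as luciferase signal (ONE-Glo, 30 min, room temperature) in CAR-stimulated cells: HepG2-CYP2B6-hCAR double-stable line exposed 24 hr at 37 C to compound in a 15-point series plus 50 nM CITCO.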

[12] = target: Nuclear receptor subfamily 1 group I member 3 (Homo sapiens) (UniProt Q14994); experiment: qHTS assay to identify small molecule agonists of the constitutive androstane receptor (CAR) signaling pathway (AID 1224839); further: nearly all actives have a fitted effect of over 15% in size; further: potency means the concentration at half of the fitted maximal effect; on activation: series mostly up to about 92 µM
In short: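 A 15-concentration quantitative screen uses HepG2 cells co-transfected stably with human CAR and CYP2B6-2.2kb reporter. Treatment lasts 24 h with 0.75 uM PK11195 final present; ONE-Glo luminescence is the signal.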

[13] = qHTS assay to identify small molecule antagonists of the estrogen related receptor signaling pathway with the pleiotropic PPARgamma coactivator (PGC) from Tox21 10K library (AID 1224841; call rule not given here; further: actives are mostly falling curves and most rising ones were filed inactive; nearly all actives have a fitted effect of over 50% in size; further: potency means the concentration at half of the fitted maximal effect; on activity, negative = inhibition: series mostly up to about 92 µM)
In short: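 Luminescence (One-Glo, 30 min at room temperature) after 18 h compound treatment at 37 C of PGC/ERR reporter cells plated at 2,000 cells/well and settled 6 h beforehand.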

[14] = qHTS assay to identify small molecule agonists of the estrogen related receptor signaling pathway with the pleiotropic PPARgamma coactivator (PGC) from Tox21 10K library (AID 1224842); further: nearly all actives have a fitted effect of over 15% in size
In short: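 PGC/ERR reporter cells (NTP line) were seeded 2,000 per well, rested 6 h at 37 C/5% CO2, then pin-dosed with compounds in DMSO for 18 h at 37 C; luciferase read by One-Glo luminescence after 30 min at room temperature.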

[15] = qHTS assay to identify small molecule antagonists of the estrogen related receptor (ERR) signaling pathway from Tox21 library (AID 1224848); further: nearly all actives have a fitted effect of over 50% in size; further: potency means the concentration at half of the fitted maximal effect
In short: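 First, 2,000 ERR cells per well were plated and held 6 h at 37 C/5% CO2. Next, compounds in DMSO were pinned in and left 18 h at 37 C. Finally, ONE-Glo was added and luminescence read after 30 min at room temperature.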

[16] = qHTS assay to identify small molecule agonists of the hypoxia (HIF-1) signaling pathway (AID 1224846; active means well fitted activation curve with a large enough effect in the signal ratio in the repeat runs, not every such curve was filed as active; the % refers to the signal ratio)
In short: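 Compounds added to ME-180 cells carrying hypoxia-response-element beta-lactamase reporter (0.5% dialyzed FBS, 5 h preplating), 17 h at 37C; agonist activity detected by CCF4-AM B/G FRET read-out.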
On the % scale 0 is the no-effect control and ±100 the full control effect.

Chain of Luciferin 4-monooxygenase (Photinus pyralis) (P08659 whole entry, looked up): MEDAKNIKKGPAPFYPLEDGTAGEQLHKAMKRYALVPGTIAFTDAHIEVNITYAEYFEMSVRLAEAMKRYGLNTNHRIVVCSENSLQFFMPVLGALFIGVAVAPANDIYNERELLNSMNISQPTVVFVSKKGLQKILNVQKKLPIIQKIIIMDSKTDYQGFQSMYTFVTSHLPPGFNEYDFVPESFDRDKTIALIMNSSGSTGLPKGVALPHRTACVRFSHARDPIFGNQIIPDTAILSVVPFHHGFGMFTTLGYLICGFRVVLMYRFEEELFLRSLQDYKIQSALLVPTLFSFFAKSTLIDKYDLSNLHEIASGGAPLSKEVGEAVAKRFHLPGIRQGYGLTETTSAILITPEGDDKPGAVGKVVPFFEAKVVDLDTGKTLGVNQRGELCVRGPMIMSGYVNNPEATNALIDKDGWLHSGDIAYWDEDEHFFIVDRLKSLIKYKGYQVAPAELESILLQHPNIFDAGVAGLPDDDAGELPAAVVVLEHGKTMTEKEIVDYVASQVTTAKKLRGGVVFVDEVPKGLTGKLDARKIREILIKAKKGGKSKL
Chain of Thyrotropin receptor (Homo sapiens) (P16473 whole entry, looked up): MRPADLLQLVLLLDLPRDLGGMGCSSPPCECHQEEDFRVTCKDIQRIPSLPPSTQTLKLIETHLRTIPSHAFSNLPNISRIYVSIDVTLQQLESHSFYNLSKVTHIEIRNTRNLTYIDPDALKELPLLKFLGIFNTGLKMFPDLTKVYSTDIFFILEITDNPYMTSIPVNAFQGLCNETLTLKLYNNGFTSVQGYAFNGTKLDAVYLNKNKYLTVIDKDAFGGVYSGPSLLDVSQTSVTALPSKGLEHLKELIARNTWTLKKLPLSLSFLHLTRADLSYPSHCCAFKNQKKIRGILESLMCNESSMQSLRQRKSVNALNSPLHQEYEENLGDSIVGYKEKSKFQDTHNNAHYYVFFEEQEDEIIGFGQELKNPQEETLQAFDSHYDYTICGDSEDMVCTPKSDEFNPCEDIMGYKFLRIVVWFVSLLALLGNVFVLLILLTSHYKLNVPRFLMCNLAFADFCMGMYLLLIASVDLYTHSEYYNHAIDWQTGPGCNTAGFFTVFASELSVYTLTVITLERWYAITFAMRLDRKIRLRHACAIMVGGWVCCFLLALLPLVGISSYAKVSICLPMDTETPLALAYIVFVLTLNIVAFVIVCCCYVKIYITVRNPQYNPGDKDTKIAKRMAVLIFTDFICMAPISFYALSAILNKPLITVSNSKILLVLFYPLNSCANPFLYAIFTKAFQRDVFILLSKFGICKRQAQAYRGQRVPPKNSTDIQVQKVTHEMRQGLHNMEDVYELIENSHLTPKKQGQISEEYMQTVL
Chain of Nuclear receptor subfamily 1 group I member 3 (Homo sapiens) (Q14994 whole entry, looked up): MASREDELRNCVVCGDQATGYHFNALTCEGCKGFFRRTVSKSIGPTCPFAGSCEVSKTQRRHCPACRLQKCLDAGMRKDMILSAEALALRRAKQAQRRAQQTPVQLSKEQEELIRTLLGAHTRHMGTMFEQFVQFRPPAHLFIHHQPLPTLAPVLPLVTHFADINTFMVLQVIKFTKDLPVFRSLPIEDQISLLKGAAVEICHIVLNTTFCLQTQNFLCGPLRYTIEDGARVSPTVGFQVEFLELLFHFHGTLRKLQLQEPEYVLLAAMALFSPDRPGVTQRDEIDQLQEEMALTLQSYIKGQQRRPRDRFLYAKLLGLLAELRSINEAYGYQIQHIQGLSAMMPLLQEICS

CC(C)NC[C@H](O)COc1cccc2ccccc12
inactive: Potency [1]

N.N.O=C(O)C1(C(=O)O)CCC1.[Pt+2]
inactive: Potency [1]

Cn1c(=O)[nH]c2ncn(C)c2c1=O
inactive: Potency [1] | Potency [2] | Potency [3] | Potency [4] | Potency [5] | Potency [6] | Potency [7] | Potency [8] | Potency [9] | Potency [10]

NCC(O)c1ccc(O)c(O)c1 (stereo unspecified)
inactive: Potency [1]

Oc1ccc(C2(c3ccc(O)c(C4CCCCC4)c3)CCCCC2)cc1C1CCCCC1
active: Potency [2] 61.1 µM | Potency [4] 48.6 µM | Potency [5] 27.3 µM | Potency [11] 27.3 µM | Potency [6] 61.1 µM | Potency [13] 54.5 µM | Potency [7] 6.86 µM | Potency [8] 12.3 µM | Potency [9] 22.5 µM | Potency [10] 22.5 µM | Potency [15] 38.6 µM
inactive: Potency [3] | Potency [12] | Potency [14]

Oc1cc(O)c2c(c1)O[C@H](c1ccc(O)c(O)c1)[C@@H](O)C2
inactive: Potency [1]

CC(C)(C)c1cc(CCC(=O)OCCSCCOC(=O)CCc2cc(C(C)(C)C)c(O)c(C(C)(C)C)c2)cc(C(C)(C)C)c1O
inactive: Potency [2] | Potency [3] | Potency [4] | Potency [5] | Potency [11] | Potency [12] | Potency [6] | Potency [14] | Potency [7] | Potency [8] | Potency [9] | Potency [16] | Potency [10]

CN1CCN(CCCN2c3ccccc3Sc3ccc(Cl)cc32)CC1
active: Potency [1] 27.6 µM | Potency [8] 21.3 µM
inactive: Potency [3] | Potency [4] | Potency [11] | Potency [12] | Potency [7]

COc1cc2ncnc(Nc3cccc(Cl)c3)c2cc1OC
inactive: Potency [1] | viability change, negative = cytotoxic [2] -12.2% [at 19 µM] | activity change, negative = inhibition [3] -1.79% [at 23.6 µM] | viability change, negative = cytotoxic [4] -10.2% [at 19 µM] | activity change, negative = cytotoxicity [5] -20.1% [at 19 µM] | viability change, negative = cytotoxic [6] -14.4% [at 19 µM] | activation [7] -0.89% [at 19 µM] | activity change, negative = cytotoxicity [8] -10.3% [at 15.8 µM] | activation (H2AX phosphorylation) [9] 1.29% [at 31.6 µM] | activation [16] 0.103% [at 15.8 µM] | activity change, negative = cytotoxicity [10] 1.51% [at 31.6 µM]

COc1cc(C(O)CO)ccc1O (stereo unspecified)
inactive: Potency [1]

[Cl][Sc]([Cl])[Cl]
active: Potency [3] 28.3 µM
inactive: Potency [2] | Potency [4] | Potency [5] | Potency [11] | Potency [12] | Potency [6] | Potency [14] | Potency [7] | Potency [8] | Potency [9] | Potency [16] | Potency [10]

CCCCCCCCSCc1cc(C)c(O)c(CSCCCCCCCC)c1
inactive: Potency [2] | Potency [3] | Potency [4] | Potency [5] | Potency [11] | Potency [12] | Potency [6] | Potency [13] | Potency [14] | Potency [7] | Potency [8] | Potency [9] | Potency [16] | Potency [10]

CCc1cccc(C)c1N(C(=O)C(=O)O)C(C)COC (stereo unspecified)
inactive: Potency [2] | Potency [3] | Potency [4] | Potency [5] | Potency [11] | Potency [12] | Potency [6] | Potency [7] | Potency [8] | Potency [9] | Potency [16] | Potency [10]

Nc1ncnc2c1ncn2[C@@H]1O[C@H](CO)C(O)[C@H]1O (stereo partly specified)
inactive: Potency [1]

O=[N+]([O-])c1ccc(O)c2ncccc12
inactive: Potency [3] | Potency [4] | Potency [5] | Potency [11] | Potency [14] | Potency [7] | Potency [8] | Potency [10]
active: Potency [2] 11.9 µM | Potency [12] 11.9 µM | Potency [6] 10.6 µM | Potency [13] 5.31 µM | Potency [15] 5.31 µM

CN(C)CCC(c1ccc(Br)cc1)c1ccccn1 (stereo unspecified)
inactive: Potency [1]

C=C[Si](C)(C)Cl
inactive: viability change, negative = cytotoxic [2] 5.38% [at 8.39 µM] | activity change, negative = inhibition [3] 5.1% [at 10.5 µM] | viability change, negative = cytotoxic [4] -0.0044% [at 8.39 µM] | activity change, negative = cytotoxicity [5] -8.76% [at 8.39 µM] | viability change, negative = cytotoxic [6] 3.07% [at 8.39 µM] | activation [7] -10.3% [at 8.39 µM] | activity change, negative = cytotoxicity [8] -0.253% [at 6.97 µM] | activation (H2AX phosphorylation) [9] 0.0782% [at 14 µM] | activation [16] 0.268% [at 7.01 µM] | activity change, negative = cytotoxicity [10] -1.05% [at 14 µM]

Oc1ccc2c(c1)CCC2
inactive: Potency [2] | Potency [3] | Potency [4] | Potency [5] | Potency [11] | Potency [6] | Potency [13] | Potency [14] | Potency [8] | Potency [9] | Potency [16] | Potency [10]

C=CC(C)(C)O
inactive: Potency [2] | Potency [3] | Potency [4] | Potency [5] | Potency [11] | Potency [12] | Potency [6] | Potency [8] | Potency [9] | Potency [16] | Potency [10]

COc1cc(C(C)C)ccc1C
inactive: viability change, negative = cytotoxic [2] 2.54% [at 19 µM] | activity change, negative = inhibition [3] 1.91% [at 23.6 µM] | viability change, negative = cytotoxic [4] 2.67% [at 19 µM] | activity change, negative = cytotoxicity [5] 1.68% [at 19 µM] | activity, negative = inhibition [11] -11.9% [at 19 µM] | activation [12] -0.0502% [at 19 µM] | activation [7] 6.84% [at 19 µM] | activity change, negative = cytotoxicity [8] 21.3% [at 15.8 µM] | activation (H2AX phosphorylation) [9] 0.221% [at 31.6 µM] | activation [16] -0.0499% [at 15.8 µM] | activity change, negative = cytotoxicity [10] 1.56% [at 31.6 µM]

CC1CCC(C(C)(C)O)CC1 (stereo unspecified)
inactive: Potency [2] | Potency [3] | Potency [4] | Potency [11] | Potency [12] | Potency [6] | Potency [8] | Potency [9] | Potency [16] | Potency [10]

COc1c(Br)cc(Br)c(C)c1Br
inactive: Potency [2] | Potency [3] | Potency [4] | Potency [6] | Potency [7] | Potency [8] | Potency [16] | Potency [10]

Cc1ccc(Cl)c(N)c1Cl
inactive: Potency [2] | Potency [3] | Potency [4] | Potency [12] | Potency [14] | Potency [15]

SC1CCCCC1
inactive: Potency [2] | Potency [3] | Potency [4] | Potency [11] | Potency [12] | Potency [6] | Potency [13] | Potency [14] | Potency [7] | Potency [8] | Potency [9] | Potency [16] | Potency [10] | Potency [15]
